Inconclusive results are not listed. Active and inactive are the calls of the source. The call rests on the fitted dose curve; in most records, active means well fitted cell-killing curve with a large enough effect; inconclusive means small, poorly fitted or top-dose-only effect, or effect the other way; inactive means flat fitted curve, though single readings scatter.
Key:
Experiment in all cases: Primary qHTS to identify gynecologic anti-cancer compounds using libraries of approved drugs and bioactive compounds (AID 1345084); further: nearly all actives have a fitted effect of over 55% in size
[1] = tested on: C33A; conditions: Gynecologic cancer cell panel viability, ATPlite luminescence, 48 h; series mostly up to 57.5 µM
Outline: (§1)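 Five-concentration response, 48 h; readout is ATP-driven luciferase luminescence.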

[2] = tested on: CAOV3; conditions: Gynecologic cancer cell panel viability, ATPlite luminescence, 48 h; series mostly up to 57.5 µM
Outline: as §1

[3] = tested on: CASKI; conditions: Gynecologic cancer cell panel viability, ATPlite luminescence, 48 h; series mostly up to 57.5 µM
Outline: as §1

[4] = tested on: Es-2; conditions: Gynecologic cancer cell panel viability, ATPlite luminescence, 48 h; series mostly up to 57.5 µM
Outline: as §1

[5] = tested on: HeLa; conditions: Gynecologic cancer cell panel viability, ATPlite luminescence, 48 h; series mostly up to 57.5 µM
Outline: as §1

[6] = tested on: Hek293T; conditions: Gynecologic cancer cell panel viability, ATPlite luminescence, 48 h, control line for the selectivity index; series mostly up to 57.5 µM
Outline: as §1

[7] = tested on: JEG-3; conditions: Gynecologic cancer cell panel viability, ATPlite luminescence, 48 h; series mostly up to 57.5 µM
Outline: as §1

[8] = tested on: OV90; conditions: Gynecologic cancer cell panel viability, ATPlite luminescence, 48 h; series mostly up to 57.5 µM
Outline: as §1

[9] = tested on: PA-1; conditions: Gynecologic cancer cell panel viability, ATPlite luminescence, 48 h; series mostly up to 57.5 µM
Outline: as §1

[10] = tested on: SKOV3; conditions: Gynecologic cancer cell panel viability, ATPlite luminescence, 48 h; series mostly up to 57.5 µM
Outline: as §1

[11] = tested on: Tov-21-G; conditions: Gynecologic cancer cell panel viability, ATPlite luminescence, 48 h; series mostly up to 57.5 µM
Outline: as §1

[12] = tested on: Tov112D; conditions: Gynecologic cancer cell panel viability, ATPlite luminescence, 48 h; series mostly up to 57.5 µM
Outline: as §1

Measured: Potency
Potency means the concentration at half of the fitted maximal effect.

C/C=C/c1cc(OC)c2c(c1)[C@@H](C)[C@@H](c1ccc(O)c(OC)c1)O2
inactive: [1] | [2] | [3] | [4] | [5] | [6] | [7] | [8] | [9] | [10] | [11] | [12]

CC(=O)N[C@@H](C(=O)O[C@H]1CCC(C)(C)[C@@H]2CCC3=C(COC3=O)[C@@]12C)C(C)C
inactive: [1] | [2] | [3] | [4] | [5] | [6] | [7] | [8] | [9] | [10] | [11] | [12]

CC(C)=CCC/C(C)=C/Cc1ccc(O)c(C2OC(=O)c3cc(C(=O)O)cc(O)c32)c1O (stereo not given)
inactive: [1] | [2] | [3] | [4] | [5] | [6] | [7] | [8] | [9] | [10] | [11] | [12]

CC1(C)CC[C@]2(C(=O)O[C@@H]3O[C@H](CO)[C@@H](O)[C@H](O)[C@H]3O)CC[C@]3(C)C(=CCC4[C@@]5(C)C[C@@H](O)[C@H](O)C(C)(C)C5[C@H](O)C[C@]43C)[C@@H]2[C@@H]1O (stereo not given in full)
inactive: [1] | [2] | [3] | [4] | [5] | [6] | [7] | [8] | [9] | [10] | [11] | [12]

C/C(=C\CCC(C)CCO)C(=O)O[C@@H]1[C@@H](O)[C@H](OC2OC=C(C(=O)O)C3CCC(C)(O)C23)O[C@H](CO)[C@H]1O (stereo not given in full)
inactive: [1] | [2] | [3] | [4] | [5] | [6] | [7] | [8] | [9] | [10] | [11] | [12]

CSc1ccc(C(=O)N[C@@H]2CCCC[C@@H]2NC(=O)CNC(=O)c2cc(C(F)(F)F)ccc2NC(=O)NC(C)C)cc1
inactive: [1] | [2] | [3] | [4] | [5] | [6] | [7] | [8] | [9] | [10] | [11] | [12]

COc1c2c(c(C)c3c1C(=O)OC3)O[C@@]1(C)CCC3(C(C)(C)O)OC(=O)CC[C@]3(C)[C@H]1C2 (stereo not given in full)
inactive: [1] | [2] | [3] | [4] | [5] | [6] | [7] | [8] | [9] | [10] | [11] | [12]

CC(=O)O[C@@H]1C[C@@H](OC(C)=O)C(C)(C)/C=C/[C@H](C)[C@H](OC(C)=O)[C@@]2(O)C[C@H](C)[C@H](OC(=O)c3ccccc3)[C@@H]2/C=C/1C
inactive: [1] | [2] | [3] | [4] | [5] | [6] | [7] | [8] | [9] | [10] | [11] | [12]

Cn1cc(-c2ccc3nnc(Sc4ccc5nn(C)cc5c4)n3n2)cn1
inactive: [1] | [2] | [3] | [4] | [5] | [6] | [7] | [8] | [9] | [10] | [11] | [12]

c1cn2cc(-c3ccc4cn[nH]c4c3)nc(Nc3ccc(N4CCOCC4)cc3)c2n1
active: [1] 2.24 µM | [2] 2 µM | [3] 2.82 µM | [4] 2.51 µM | [5] 2.82 µM | [6] 2.24 µM | [7] 2.82 µM | [8] 1.78 µM | [9] 1.78 µM | [10] 2.82 µM | [11] 2.24 µM | [12] 2.24 µM

CC(C)(C)c1cc(Br)cc([C@H](CC(=O)O)NC(=O)CNC(=O)c2cc(O)cc(NC3=NCC(O)CN3)c2)c1 (stereo not given in full)
inactive: [1] | [2] | [3] | [4] | [5] | [6] | [7] | [8] | [9] | [10] | [11] | [12]

CC(C)C(=O)OC[C@H]1O[C@H](O[C@H]2O[C@H](CO)[C@@H](O)[C@H](O)[C@H]2O)[C@H](O)[C@@H](O)[C@@H]1O
inactive: [1] | [2] | [3] | [4] | [5] | [6] | [7] | [8] | [9] | [10] | [11] | [12]

COCCOc1ccc(N2CCN(CCn3ncc4c3nc(N)n3nc(-c5ccco5)nc43)CC2)cc1
inactive: [1] | [2] | [3] | [4] | [5] | [6] | [7] | [8] | [9] | [10] | [11] | [12]

COC(=O)C[C@H]1C(C)(C)[C@H](OC(=O)C(C)C)[C@@]2(O)C(=O)[C@]1(C)C1CC[C@]3(C)C(CC(=O)O[C@H]3c3ccoc3)[C@]13O[C@@H]32 (stereo not given in full)
inactive: [1] | [2] | [3] | [4] | [5] | [6] | [7] | [8] | [9] | [10] | [11] | [12]

CC(=O)O[C@H]1CC[C@@]2(C)C(CC[C@@H](C)[C@]23Cc2c(O)cc4c(c2O3)CN([C@@H](CCC(=O)O)C(=O)O)C4=O)C1(C)C (stereo not given in full)
inactive: [1] | [2] | [3] | [4] | [5] | [6] | [7] | [8] | [9] | [10] | [11] | [12]
